Results: the supplement of paper PMC3334620
Whole data set: some 33,000 sequences, median “E-score (-0.5 to 0.5)” near -0.012, cut for the highest 2% near 0.29. What follows is part of a selection rich in the highest values, with near analogues and random picks from the rest.

Target: T1, Ybr033w (UniProt P38073)
T1 sequence: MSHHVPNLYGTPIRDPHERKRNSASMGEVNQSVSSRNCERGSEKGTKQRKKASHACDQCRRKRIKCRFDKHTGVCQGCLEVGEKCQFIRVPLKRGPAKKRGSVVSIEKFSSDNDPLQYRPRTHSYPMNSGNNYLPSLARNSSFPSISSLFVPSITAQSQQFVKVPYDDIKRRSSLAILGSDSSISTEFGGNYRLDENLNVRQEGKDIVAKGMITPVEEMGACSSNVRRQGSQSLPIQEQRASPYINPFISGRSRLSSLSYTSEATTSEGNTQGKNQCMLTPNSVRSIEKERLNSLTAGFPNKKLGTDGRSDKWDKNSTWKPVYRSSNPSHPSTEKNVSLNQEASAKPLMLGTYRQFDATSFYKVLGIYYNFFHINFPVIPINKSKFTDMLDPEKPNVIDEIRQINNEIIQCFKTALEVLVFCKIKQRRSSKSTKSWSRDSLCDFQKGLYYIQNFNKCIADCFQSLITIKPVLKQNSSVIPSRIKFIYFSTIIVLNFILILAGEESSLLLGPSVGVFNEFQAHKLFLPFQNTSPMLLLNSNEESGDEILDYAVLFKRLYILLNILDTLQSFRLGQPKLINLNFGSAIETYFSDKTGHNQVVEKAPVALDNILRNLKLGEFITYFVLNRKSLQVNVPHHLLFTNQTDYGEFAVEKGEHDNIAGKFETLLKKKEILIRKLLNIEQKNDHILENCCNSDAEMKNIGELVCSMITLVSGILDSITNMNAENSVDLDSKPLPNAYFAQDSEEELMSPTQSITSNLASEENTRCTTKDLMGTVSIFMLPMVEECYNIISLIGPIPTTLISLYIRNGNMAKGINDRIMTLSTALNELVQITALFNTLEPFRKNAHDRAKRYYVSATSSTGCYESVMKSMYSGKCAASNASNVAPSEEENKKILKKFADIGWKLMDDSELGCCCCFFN
Experiment: PBM E-score (8-mer binding enrichment) (E-score (-0.5 to 0.5)); higher = stronger / more preferred TF binding
Conditions: protein concentration: 200 nM; construct: GST-full length
Procedure: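 Universal 'all 10-mer' protein binding microarrays (Agilent AMADID 015681) probed with GST-tagged S. cerevisiae TFs (full-length or DBD) made by in vitro transcription/translation (PURExpress), about 100-200 nM. Bound TF was detected with fluorescent anti-GST. Each ungapped 8-mer (which stands for itself and its reverse complement) is scored by the PBM enrichment score (E-score), a modified Wilcoxon-Mann-Whitney statistic from -0.5 to +0.5, computed with the Universal PBM Analysis Suite. Scale: above 0.35 generally sequence-specific binding.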

Row | Sequence | PBM E-score
1 | AGATCTTG | -0.00564
2 | ATTTCTCA | 0.192
3 | CCACGAGG | -0.0481
4 | AAACACCC | 0.0312
5 | ACCAATCC | -0.0137
6 | AATTGTTG | 0.114
7 | CTATTTTC | 0.284
8 | ATTTTACG | 0.328
9 | CTGTTCCA | 0.0353
10 | AATATCGG | 0.198
11 | ACCAGCAC | -0.0392
12 | CCATGGGA | -0.0942
13 | ACATTAAA | 0.225
14 | GGATAAGA | -0.0485
15 | AAGCGACG | -0.285
16 | TCGGAAGA | 0.193
17 | CCTGCTCA | -0.156
18 | ATAGTTCA | 0.202
19 | AGTAGATA | 0.311
20 | CCGACCAA | -0.0529
21 | AATATCAT | 0.294
22 | AGAGGAAT | -0.012
23 | GCGATACA | 0.0586

Row | Sequence | PBM E-score
24 | GAAAAATA | 0.397
25 | AGTAGACT | -0.0063
26 | CTGATTCC | -0.0421
27 | AGTATTAG | 0.174
28 | ATATGATA | 0.347
29 | AGGATTAT | 0.306
30 | TAAAATTA | 0.288
31 | ATGACAAC | 0.111
32 | CAACGTTG | 0.156
33 | ATAATTCA | 0.241
34 | GAATTTTA | 0.295
35 | GATTATTA | 0.298
36 | AGGACAAA | 0.17
37 | CATTACAA | 0.19
38 | AAAATACT | 0.301
39 | ACATAATA | 0.247
40 | CACTGATC | 0.0744
41 | ACGGAAAT | 0.313
42 | AATATAAA | 0.344
43 | GTCTATTA | -0.0198
44 | CTGCAAAC | 0.0506
45 | ATTCTGGC | -0.217
46 | GGGATAGA | -0.196

Row | Sequence | PBM E-score
47 | ATTGAAAA | 0.289
48 | AATTGATC | 0.354
49 | CCTTGAAA | 0.0714
50 | CGTGAACA | 0.00947
51 | ACATGTTG | 0.244
52 | GACATTAC | 0.164
53 | ATTGTCTA | 0.144
54 | CATTCTGG | -0.15
55 | ATTACAGC | -0.21
56 | ACCTGGGC | -0.362
57 | AATAGTCC | -0.0436
58 | ACACCGAT | -0.185
59 | AAGTTAGA | 0.235
60 | CTAATTAC | 0.131
61 | ACTGGCCC | 0.0468
62 | AGTTGGAG | -0.0321
63 | CAGCTACA | 0.0259
64 | AGAACAAA | 0.33
65 | CCGCTAAC | -0.0857
66 | TGATACCA | 0.092
67 | AAGGTTTG | 0.227
68 | AATTTCGA | 0.0715
69 | AATTGATA | 0.255

Row | Sequence | PBM E-score
70 | AGTTATTG | 0.223
71 | CTAATATA | 0.297
72 | CCGCTAAA | -0.117
73 | ACAATGCC | -0.0228
74 | CCGGAACA | 0.447
75 | CTATATAA | 0.152
76 | AAATAACG | 0.232
77 | CGTTAATA | 0.166
78 | AGGGTAAG | 0.0154
79 | GATGCTCA | -0.113
80 | AATACTCT | 0.298
81 | CGGATTAG | -0.0597
82 | AATCTTTC | 0.00719
83 | ATGCCATG | -0.0545
84 | ACAAATTG | 0.0817
85 | GTAATCCA | 0.0788
86 | AAACAATC | 0.234
87 | CTGCACCC | -0.204
88 | CCGGGTGC | -0.181
89 | CCATCTGA | 0.0862
90 | ACTATTTC | 0.237
91 | AGATAATC | 0.306
92 | ATATTAAC | 0.301

Row | Sequence | PBM E-score
93 | TGGGTGAA | 0.15
94 | CTATATAG | 0.0604
95 | GAGAGATC | -0.00339
96 | ATCTAGAA | 0.214
97 | GATAATAA | 0.194
98 | ACTATTAA | 0.325
99 | AACGGTGT | -0.113
100 | AGTTAGAA | 0.0705
101 | AGGGAAAT | 0.00233
102 | CAAAATTA | 0.182
103 | AAAATATA | 0.28
104 | ATCCATGA | -0.0662
105 | ATTCATTA | 0.263
106 | CTGTGTTA | -0.00531
107 | ACTTTATG | 0.132
108 | ATTACTCA | 0.296
109 | ATTCCGAA | 0.32
110 | ACATAAGA | 0.293
111 | GAAAGTTC | -0.0203
112 | GTTCTGCA | -0.173
113 | GAACAAAC | 0.345
